Source: PubChem BioAssay (NCI)
About 83,000 compounds went through this panel and 20% of them were active in at least one assay; those are over-represented in the sample as a whole.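 Compound tested at a single concentration for 48 hours in 96-well plates; a percent growth value below 10 was scored as active.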 Calls of active or inactive are those of the source.

test system: HCT-15 colon; assay: NCI-60 one-dose screen, 48 h (100 = growth as untreated, 0 = no growth, -100 = all killed); conditions: 10 µM unless noted

Row | Structure (SMILES) | growth
1 | C#CC(OC(=O)N(C)C)(c1ccccc1)c1ccc(F)cc1 (centres undefined) | 94.8% (inactive)
2 | CC(C)c1ccc(C(=O)Nc2sc3c(c2C#N)CCC(=O)C3)cc1 | -24.5% (active)
3 | c1coc2occoc=2o1 | 102% (inactive)
4 | Cc1cc(SC#N)ncn1 | 102% (inactive)
5 | Cc1ccc(NCCN2CCCCC2)c2c(=O)c3ccccc3sc12 | 13.9% (inactive)
6 | O=C(NCCCNC(=O)OCc1ccc2cccc(O)c2n1)OCc1ccc2cccc(O)c2n1 | 1.71% (active)
7 | O=[N+]([O-])c1ccc(O)c(-c2nc3ccccc3s2)c1 | 89% (inactive)
8 | COc1ccc(C(=O)CSc2nccc(Nc3ccc(C(=O)O)cc3)n2)cc1 | 100% (inactive)
9 | C=C(C)[C@@H]1CC[C@]2(C(=O)NCCNCCNC(=O)OC(C)(C)C)CC[C@]3(C)[C@H](CC[C@@H]4[C@@]5(C)CCC(=O)C(C)(C)[C@@H]5CC[C@]43C)[C@@H]12 | 50.4% [100 µM] (inactive)
10 | Cc1ccc(-c2cn(C/C=C3\C=CN(S(=O)(=O)c4ccccc4)CC3)nn2)cc1 | 95.6% (inactive)
11 | CC1(C)CC[C@]23CC[C@]4(C)[C@H](CC[C@@H]5[C@@]6(C)C/C(=C/c7ccncc7)C(=O)C(C)(C)[C@@H]6CC[C@]54C)[C@H]2[C@H]1OC3=O | 76.5% [100 µM] (inactive)
12 | CCN(CC)CCCOc1ccc2c(c1)O/C(=C\c1cccc(OC)c1)C2=O | 53.5% (inactive)
13 | CC1Cc2c(Cl)ncnc2N(C)c2ccc(O)cc21 (centres undefined) | 67.3% (inactive)
14 | CSc1cccc([N+](=O)[O-])c1 | 100% (inactive)
